From PubChem BioAssay AID504832 (National Center for Advancing Translational Sciences (NCATS), 2011)
About 18,000 (5.8%) of roughly 310,000 compounds were called active. About 22% were inconclusive and are not listed. This excerpt belongs to a sample that is enriched for actives. Values without a mark were called inactive. The call rests on the fitted dose curve; in most records, active means well fitted inhibition curve with a large enough effect; inconclusive means small, poorly fitted or top-dose-only effect, or another doubt; inactive means no such curve, though single readings can be large or run the other way.

assay: Primary qHTS for delayed death inhibitors of the malarial parasite plastid, 48 hour incubation; settings: P. falciparum luciferase growth in erythrocytes; series mostly up to 28.7 µM; activity change, negative = inhibition: at the top concentration
Description: The goal of this screen is to discover new antimalarial compounds that act by inhibiting the development of the apicoplast in the malarial parasite Plasmodium falciparum. The biochemical processes that make this organelle essential for erythrocytic stage parasites are not well understood. However, antibiotics such as azithromycin and tetracycline, which target the apicoplast translational machinery, have a potent antimalarial effect.
We have developed a cell-based assay that measures parasite growth based on the expression of an integrated copy of a firefly luciferase reporter. To detect small molecules that cause this "delayed death" phenotype, erythrocytes infected with the luciferase-expressing parasites were incubated with compounds for either one or two generations, corresponding to 48 and 96 hours, respectively. Compounds that inhibit parasite growth in the second generation, but not the first, should be enriched in antimalarials that target the apicoplast. Growth inhibition is detected by a decrease in luciferase activity.
Assay Provider: David Fidock and Eric Ekland, Columbia University
Keywords: NIH Roadmap, MLPCN, MLI, MLSMR, qHTS, NCGC, qHTS, malaria, luciferase, viability
Four microliters of culture medium (RPMI 1640 with 0.5% w/v Albumax (GIBCO), 24 mM sodium bicarbonate and 10 ug/mL gentamycin) were dispensed by a Multi-drop Combi into white solid 1536-well plates (Grenier) and 23 nL compound was added by a pin tool. Four microliters of infected erythrocytes (2% hematocrit, 0.1% parasitemia final concentration) in culture medium were dispensed and the plates incubated for 48 hours at 37 C in 5% CO2. Two microliters of luciferase detection reagent was added and luminescence was detected by a ViewLux (PerkinElmer) reader.
On the % scale 0 is the no-effect control and ±100 the full control effect; potency means the concentration at half of the fitted maximal effect.

SMILES	activity change, negative = inhibition [%]	Potency
CC(=O)N/C(=C\c1ccccc1)C(=O)OC(C)C(=O)N(C)c1ccccc1 (stereo not given)	-7.82	
CC1CC(C)CN(S(=O)(=O)c2cccc3nonc23)C1 (stereo not given)	32.9	
O=C(c1ccc(Cl)cc1)N1N=C(c2ccccn2)CC1(O)C(F)(F)F (stereo not given)		4.65 µM (active)
O=C(NC(=S)Nc1ccc(Cl)c(C(=O)O)c1)c1cncc(Br)c1	36	
COc1ccc(C[C@H](C(=O)O)N2C(=O)c3ccc(C(=O)O)cc3C2=O)cc1	11.4	
COc1ccc(CNC(=O)C2CCN(S(C)(=O)=O)CC2)cc1	0	
CCOCCn1c(C(C)C)nc2ccccc21	12.6	
Cc1ccc(CNC(=O)C(=O)c2cn(CC(=O)N3CCOCC3)c3ccccc23)cc1	47.3	
COc1ccc(N2CCN(C(=O)Cn3cnc4sc(C)c(S(=O)(=O)N5CCOCC5)c4c3=O)CC2)cc1	-4.67	
COc1cc(C(CCN2CCN(c3ccccc3)CC2)c2c(OC)cc(OC)c3ccc(=O)oc23)cc(OC)c1OC (stereo not given)		13.1 µM (active)
COC(=O)C1=C(c2ccc(F)cc2F)C[C@@H]2CC[C@H]1N2C(=O)NC1CC1	17.9	
CN(C)CCCNc1c2c(c(C#N)c3nc4ccccc4n13)CCC2	-11.5	
CCOc1ccc(NC(=O)CC(Cc2ccc(Cl)cc2)C(=O)O)cc1 (stereo not given)	31.6	
CCOc1ccc(S(=O)(=O)Nc2ccc(OC)nc2)cc1	8.27	
COc1cccc2sc(N(CCCN(C)C)C(=O)CCS(=O)(=O)c3ccccc3)nc12	22.4	
COc1cc(OC)c2ccc(=O)oc2c1C(CCN1CCN(c2ccccc2)CC1)c1ccc2c(c1)OCO2 (stereo not given)		11.7 µM (active)
COc1ccc(S(=O)(=O)N2CCCCC2)cc1Br	-17.1	
COc1ccc(-c2cc(C(=O)NC(Cc3c[nH]c4ccccc34)C(=O)O)c(C)o2)cc1OC (stereo not given)	36.3	
CC(C)c1ccc(NC(=O)COC(=O)c2ccc(CN3CCCC3=O)cc2)cc1	1.29	
CCCCC(=O)Nc1ccc2c(c1)OCCO2	132	
CS(=O)(=O)N(CC(=O)N1CCN(Cc2ccc3c(c2)OCO3)CC1)c1ccc2c(c1)OCO2	-6.02	
CCN(CC)c1ccc(NC(=O)CN2C(=O)NC3(CCc4ccccc43)C2=O)cc1 (stereo not given)	-23.1	

SMILES	activity change, negative = inhibition [%]	Potency
COC(=O)c1sccc1NC(=O)c1ccc(Cl)cc1	12.9	
COC(=O)C1=C(c2ccc(Cl)c(C(F)(F)F)c2)C[C@@H]2CC[C@H]1N2C(=O)NC1CC1		14.7 µM (active)
NS(=O)(=O)c1cccc(NC(=O)CC23CC4CC(CC(Br)(C4)C2)C3)c1	25.6	
C=CCn1c(=O)c(C(=O)Nc2ncccc2O)c(O)c2ccccc21	61.6	
COc1ccc(CCN2CC(C(=O)NCCN3CCNC3=O)CCC2=O)cc1 (stereo not given)	29	
CCC1CCC2(CC1)NC(=O)N(CC(=O)Nc1ccc(OC)cc1)C2=O (stereo not given)	37	
CCOc1ccc(-n2c(SCC(=O)OC)nc3sc4c(c3c2=O)CCN(C)C4)cc1		0.928 µM (active)
O=C(c1cc2ccccc2o1)N1CCN(S(=O)(=O)c2ccc(Cl)s2)CC1		11.7 µM (active)
CC(C)C[C@H](NC(=O)N1CC(=O)Nc2ccccc21)C(=O)N[C@H](Cc1ccccc1)C(=O)O	-23.2	
Cc1cc([N+](=O)[O-])ccc1NC1CCCC1	1.67	
Cc1ccnc(NC(=O)CNC(=O)c2ccccc2)c1	57.5	
COc1ccc(C(=O)CN2C(=O)NC3(CCc4ccccc43)C2=O)c(OC)c1 (stereo not given)	10.4	
Cc1ccc(NC(=O)c2nc[nH]c2C(=O)N[C@@H](CCCCNC(=O)OC(C)(C)C)C(=O)OC(C)(C)C)cc1		13.1 µM (active)
CN(CC(=O)Nc1ccc(Cl)cc1)CC(=O)Nc1cccc2ccccc12	12.5	
COc1cc(CO)ccc1OCC(=O)Nc1cccc2ccccc12	0.965	
COc1ccc(S(=O)(=O)N2CCCCCC2)cc1C(=O)N(C)Cc1cccc(OC)c1OC		13.1 µM (active)
Cc1cc(C)cc(N(CC(=O)NC2CCCC2)C(=O)CCC(=O)Nc2cc(C)on2)c1	-38.6	
COc1ccc(CCN2C(=O)c3[nH]nc(-c4ccccc4O)c3C2c2ccc(C)cc2)cc1OC (stereo not given)		9.28 µM (active)
CC(=O)Nc1ccc(NC(=O)CSc2nnnn2C2CCCCC2)cc1	0.533	
COc1ccc(C/C(N)=N/OC(=O)c2ccco2)cc1OC	6.03	
COc1ccc(CNCCc2c[nH]c3ccccc23)cc1OC	-15.4	
CCc1nnc(NC(=O)CSCc2cc(=O)n3cc(C)sc3n2)s1	-17.5	

SMILES	activity change, negative = inhibition [%]	Potency
COc1ccc(CCN(C)CCN2C(=O)c3ccccc3C2=O)cc1OC	0.247	
COCCN1CCN(C(=O)c2cc(COc3ccc(F)cc3Cl)on2)CC1	5.96	
CCCn1nnnc1NCc1ccc(OC)cc1	54.3	
COc1ccc(C=C(C#N)C#N)c(CSc2ccccn2)c1	-16.3	
COC(=O)C1=C(c2ccc(-c3ccccc3)c(F)c2)C[C@@H]2CC[C@H]1N2C(=O)NCc1ccc(F)cc1		13.1 µM (active)
Cc1ccccc1Nc1nnc(SCC(=O)c2cc3ccccc3o2)s1	10.3	
O=C(NCCc1ccc(Cl)cc1)C1CCCN1C(=O)NCc1ccccc1 (stereo not given)	8.13	
CCOc1cc(C(=S)N2CCOCC2)ccc1OS(=O)(=O)c1ccc(Br)cc1	-22.3	
Cc1ccc(CSc2nsc(C)c2C#N)cc1	18	
Cc1ccc(Cl)cc1N1CCN(C(=O)c2cccc3c(=O)c(C)c(-c4ccccc4)oc23)CC1		9.28 µM (active)
COc1cc(OC)c(C(=S)N2CCCC2)cc1OC	-9.05	
CCOc1ccc(N2C(=O)CC(N(O)c3ccccc3)C2=O)cc1 (stereo not given)	59.6	
Cc1ccc(C)c(N2CCN(C(=O)CCCCCn3c(=S)[nH]c4ccc(N5CCOCC5)cc4c3=O)CC2)c1		7.38 µM (active)
COC/C=C/C1=CC2=CC(=O)C(C)(OC(=O)CCC(=O)OC)C(=O)C2=CO1 (stereo not given)	36.7	
O=C(c1ccncc1)N1CCN(S(=O)(=O)c2cc(C(F)(F)F)cc(C(F)(F)F)c2)CC1		11.7 µM (active)
CCOC(=O)N1CCN(C(=O)CSc2nc(=O)n3cccc(C)c3n2)CC1	-0.362	
CCC(=O)c1ccc(OC(=O)/C=C/c2cc(OC)c(OC)c(OC)c2)cc1	10.4	
C/C(=N/OC(=O)c1ccc(Br)cc1)c1ccc(C)cc1	19.2	
CCOc1ccc(NC(=O)c2cccc3c2C(=O)N(CC2CCCO2)C3)cc1 (stereo not given)	-3.69	
CC(=O)NC12CC3CC(C1)CC(C(=O)N1CCN(C(=O)c4ccco4)CC1)(C3)C2	85.7	
Nc1nc(NCc2ccccc2)n(-c2ccccc2)n1	-9	
